PubChem BioAssay (NCATS)
Inconclusive results are not listed. The source made the active and inactive calls. Calls come from the whole dose curve; as a rule, active = well fitted inhibition curve with a large enough effect; inconclusive = small, poorly fitted or top-dose-only effect; inactive = flat fitted curve, though single readings scatter.

Tests used:
CRL-7250 = normal cell line; assay: Cytotoxic Profiling of Annotated Libraries Using Quantitative High-Throughput Screening (AID 1296008); settings: Five cell lines viability, CellTiter-Glo ATP luminescence, 48-72 h; max response: active compounds read low; for max response: % is set by controls: 0 for no effect and ±100 for the full control effect
Method in brief: (§1)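 Cells exposed to compounds for 48 or 72 hr at 37 degrees Celsius. Viability read as ATP-coupled luminescence with CellTiter-Glo after 10 min at room temperature.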

HaCat [1] = assay: as above; settings: Five cell lines viability, CellTiter-Glo ATP luminescence, 48-72 h; max response: active compounds read low
Method in brief: as §1

KB-3-1 = assay: as above; settings: Five cell lines viability, CellTiter-Glo ATP luminescence, 48-72 h; max response: active compounds read low
Method in brief: as §1

NIH3T3 = assay: as above; settings: Five cell lines viability, CellTiter-Glo ATP luminescence, 48-72 h; max response: active compounds read low
Method in brief: as §1

HACAT [2] = assay: qHTS assay to identify novel small-molecules to repurpose for Merkel cell carcinoma treatment (AID 1296009); settings: MCC and control cell lines, CellTiter-Glo viability, 72 h; at 44.8 µM (top of the series) unless noted
Method in brief: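 Dose-response viability screen; 72 hr exposure at 37 degree celsius; CellTiter-Glo added, 10 min room temperature, luminescence read; RLUs scaled between no-cell and DMSO wells.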

Measured: max response
Note: nearly all actives have a fitted effect of over 60% in size.

CC1(C=O)CCCC2(C)C1CCC13CC(CO)C(CCC12)C3 (stereo not drawn)
inactive: CRL-7250 | HaCat [1] 3.29% | KB-3-1 7.38% | NIH3T3 -4.47%

O=[N+]([O-])c1cn2c(n1)OC[C@@H](OCc1ccc(-c3ccc(OC(F)(F)F)cc3)nc1)C2
inactive: CRL-7250 2.36% | HaCat [1] -7.6% | KB-3-1 -0.53% | NIH3T3 -0.0728%

COc1ccc(CN2CCN(CCCSc3cc(C(C)(C)C)c(O)c(C(C)(C)C)c3)CC2)c(OC)c1OC
inactive: CRL-7250 | HaCat [1] -2% | KB-3-1 | NIH3T3 4.43%

O=C1Nc2ccccc2-c2nc3ccccc3c(=O)n2-c2c(O)cccc21
inactive: CRL-7250 3.48% | HaCat [1] -26.5% | KB-3-1 0.451% | NIH3T3 1.73%

C=C1C(=O)O[C@@H]2/C=C(/C)[C@@H](OC(C)=O)C/C=C(\C)C[C@@H](OC(=O)/C(=C/CO)CO)[C@@H]12
inactive: CRL-7250 3.05% | HaCat [1] -3.88% | KB-3-1 | NIH3T3 0.581%

CC(C)C(C)C(O)C1CC23CC(=O)C4(O)C(=C2CCC3C1C)C=CC1(O)CC(O)CCC14C (stereo not drawn)
inactive: CRL-7250 -22.9% | HaCat [1] 2.09% | KB-3-1 5.36% | NIH3T3 -0.33%

CC(C)c1noc(C2CCN(c3ncnc(Nc4ccc(S(C)(=O)=O)cc4F)c3[N+](=O)[O-])CC2)n1
inactive: CRL-7250 -0.282% | HaCat [1] 1.98% | KB-3-1 -4.1% | NIH3T3 -23.4%

COc1ccc(C2Oc3c(OC)cc(CCCO)cc3C2COC2OC(CO)C(O)C(O)C2O)cc1OC (stereo not drawn)
inactive: CRL-7250 | HaCat [1] 1.52% | KB-3-1 -12.2% | NIH3T3 -1.06%

CCCCOC(=O)NS(=O)(=O)c1sc(CC(C)C)cc1-c1ccc(Cn2ccnc2)cc1
inactive: CRL-7250 -0.539% | HaCat [1] -26.5% | KB-3-1 -13.1% | NIH3T3

CNC(=O)c1ccc2c(c1)CCO[C@H]2CCN1CCN(c2ccc(OC)cc2)CC1
inactive: CRL-7250 1.26% | HaCat [1] -0.835% | KB-3-1 -8.62% | NIH3T3 2.66%

C/C(=C/CO)CCC1C(C)CCC2C(C)(C)CCCC12C (stereo not drawn)
inactive: CRL-7250 -3.35% | HaCat [1] -18.8% | KB-3-1 6.99% | NIH3T3 1.98%

CC1(C)CCC(C)(C)c2cc(C#Cc3ccc(C(=O)O)cc3)ccc21
inactive: CRL-7250 -18.1% | HaCat [1] -1.18% | KB-3-1 -2.7% | NIH3T3

O=C(NCCCN1CCC2(CC1)OCc1ccccc12)[C@H]1CCCN1Cc1ccccc1
inactive: CRL-7250 | HaCat [1] | KB-3-1 -7.1% | NIH3T3 4.93% | HACAT [2]
